Measured values published in PubChem BioAssay AID652115 (Broad Institute, 2013).
Where “and” joins values, the source holds several entries; their conditions need not be identical. Equal entries are not always repeated. Screen size: about 330,000 compounds; about 3,800 (1.2%) were called active. Cut-off read from the data, not from the text of the source: active = inhibition above about 15%; inconclusive = no clear call, values can overlap the other calls; inactive = below that. The entries come from a sample that favours actives as a whole.

What follows are compounds tested against NAD-dependent protein deacylase sirtuin-5, mitochondrial (Homo sapiens) (UniProt Q9NXA8) (assay: blockers of sirtuin-5 deacylase activity – biochemical, fluorescence imaging, single point, set 5, primary screen (AID 652115)). Settings: Purified SirT5, succinyl-peptide AMC, trypsin-coupled fluorescence; at 15 µM; stronger effect = higher value.
NAD-dependent protein deacylase sirtuin-5, mitochondrial (Homo sapiens), sequence (Q9NXA8 whole entry, looked up): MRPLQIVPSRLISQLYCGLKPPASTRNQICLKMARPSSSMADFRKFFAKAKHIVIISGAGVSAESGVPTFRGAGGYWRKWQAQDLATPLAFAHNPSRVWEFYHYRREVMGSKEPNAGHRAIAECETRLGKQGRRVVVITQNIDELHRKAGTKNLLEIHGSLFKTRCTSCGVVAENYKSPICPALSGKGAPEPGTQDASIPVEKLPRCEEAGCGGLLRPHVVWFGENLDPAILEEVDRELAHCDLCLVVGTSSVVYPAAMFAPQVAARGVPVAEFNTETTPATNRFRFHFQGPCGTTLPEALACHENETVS
With `CCC(=O)N1CCCCN2[C@H](CO)[C@@H](c3ccc(-c4cccnc4)cc3)[C@H]2C1` the inhibition was 0.057% (inactive).
`O=[N+]([O-])c1ccc2oc(-c3cccc(O)c3)nc2c1` was tested, and the inhibition was 18.3% (active).
With `O=C(c1cccnc1)N1CC2(C1)[C@@H](c1ccccc1)[C@H](CO)N2C(=O)C1CCC1` the inhibition was -1.71% (inactive).
In the case of `OC[C@@H]1[C@H](c2ccc(Br)cc2)[C@@H]2CN(Cc3ccccn3)CCCCN12`, the inhibition is reported as 3.43% (inactive).
`CC(C)CC#Cc1cnc2c(c1)C(=O)N([C@@H](C)CO)C[C@@H](C)[C@@H](CN(C)S(=O)(=O)c1cccs1)O2` was tested, and the inhibition was 3.74% (inactive).
In the case of `COCC#Cc1ccc([C@H]2[C@@H](CO)N3C(=O)CN(C(=O)C4CCCC4)C[C@@H]23)cc1`, the inhibition is reported as 0.614% (inactive).
With `C[C@H]1CN([C@@H](C)CO)C(=O)c2ccccc2-c2ccccc2CO[C@H]1CN(C)C(=O)Nc1ccc(-c2ccccc2)cc1` the inhibition was 16.8% (active).
`O=C(C[C@H]1C[C@@H]2c3cc(NC(=O)CC4CC4)ccc3O[C@@H]2[C@H](CO)O1)NCc1ccccn1` was tested, and the inhibition was -3.34% (inactive).
In the case of `N#C[C@H]1[C@@H](c2ccccc2C2=CCCCC2)[C@H](CO)N1C(=O)c1ccccn1`, the inhibition is reported as 2.41% (inactive).
In the case of `N#CCc1c(C#N)c(N)nc(N2CCCC2)c1C#N`, the inhibition is reported as 26.2% (active).
`C[C@@H]1CN([C@H](C)CO)S(=O)(=O)c2ccc(C#CCC3CCCC3)cc2O[C@H]1CN(C)C(=O)CC1CC1` was tested, and the inhibition was 9.26% (inactive).
With `O=C(C[C@@H]1CC[C@@H]2[C@H](COC[C@@H](O)CN2Cc2ccc(Cl)cc2)O1)NCc1ccccc1Cl` the inhibition was -1.3% (inactive).
For `CC(C)C#Cc1ccc2c(c1)O[C@H](CN(C)Cc1ccccc1)[C@H](C)CN([C@@H](C)CO)S2(=O)=O`, the inhibition was -0.3% (inactive).
With `C/C=C/c1ccc2c(c1)O[C@@H](CN(C)S(=O)(=O)c1ccc(F)cc1)[C@@H](C)CN([C@H](C)CO)S2(=O)=O` the inhibition was 7.93% (inactive).
`COCC(=O)Nc1ccc2c(c1)OC[C@H](C)N(C(=O)c1cnccn1)C[C@@H](C)[C@@H](OC)CN(C)C2=O` was tested, and the inhibition was 10.6% (inactive).
For `CO[C@H]1CC[C@H]2CCOc3c(C#N)cccc3C(=O)N(C)CC3(CCCCC3)CC(=O)N(C)C[C@@H]1O2`, the inhibition was -0.489% (inactive).
For `O=C(C[C@@H]1C[C@H]2c3cc(NS(=O)(=O)c4ccc(F)cc4)ccc3O[C@H]2[C@H](CO)O1)NCCc1ccccc1`, the inhibition was 1.01% (inactive).
In the case of `O=S(=O)(Cc1ccccc1)N1CCCCN2[C@@H](CO)[C@@H](c3ccc(-c4ccc(F)cc4)cc3)[C@@H]2C1`, the inhibition is reported as 4.06% (inactive).
In the case of `COc1cccc(S(=O)(=O)N2[C@@H]3CNC[C@H]2C3c2ccc(-c3cccc(C(=O)N(C)C)c3)cc2)c1` (stereo partly specified), the inhibition is reported as 3.63% (inactive) and 4.46% (inactive).
With `COc1ccccc1-c1ccc([C@H]2[C@H](CO)N(C(=O)C3CC3)C23CN(C(C)=O)C3)cc1` the inhibition was 2.52% (inactive).
For `C[C@H]1CN([C@@H](C)CO)C(=O)c2cc(C#CC3CCCCC3)cnc2O[C@H]1CN(C)S(=O)(=O)c1ccccc1`, the inhibition was 13.2% (inactive).
With `O=C(O)c1ccccc1/C=N/Nc1ccc(S(=O)(=O)Nc2ccc(Cl)cc2)cc1[N+](=O)[O-]` the inhibition was 10.8% (inactive).
`O=C(Nc1nnc(C2CC2)s1)c1cc(Cl)sc1Cl` was tested, and the inhibition was -1.4% (inactive).
`C[C@@H](NC(=O)C[C@H]1C[C@H]2c3cc(NC(=O)Nc4ccccc4F)ccc3O[C@H]2[C@@H](CO)O1)c1ccccc1` was tested, and the inhibition was 2.15% (inactive).
In the case of `Cc1cccc(C(=O)NCc2nnc(SC(C)C(=O)Nc3nnc(C)s3)n2C)c1` (stereo unspecified), the inhibition is reported as 21.7% (active).
`O=C(C[C@@H]1CC[C@H](NC(=O)c2ccncc2)[C@@H](CO)O1)Nc1ccc(-c2ccccc2)cc1` was tested, and the inhibition was -3.04% (inactive).
In the case of `O=c1ccc2c(-c3ccccc3S(=O)(=O)O)c3ccc(O)c(O)c3oc-2c1O`, the inhibition is reported as 15.8% (active).
`O=C(C[C@H]1CC[C@H](NS(=O)(=O)c2ccccc2)[C@H](CO)O1)NCc1ccncn1` was tested, and the inhibition was 6.51% (inactive).
With `Cc1noc(C)c1NC(=O)N[C@@H]1C=C[C@@H](CC(=O)Nc2ccccc2)O[C@H]1CO` the inhibition was 32.2% (active).
With `C[C@@H]1CN([C@H](C)CO)C(=O)c2cccc(NC(=O)Nc3ccccc3)c2O[C@@H]1CN(C)C(=O)NC1CCCCC1` the inhibition was 3.35% (inactive).
`O=C(Cc1ccncc1)N[C@@H]1CC[C@H](CCn2cc(-c3ccccc3F)nn2)O[C@H]1CO` was tested, and the inhibition was 1.05% (inactive).
`CCCNC(=O)N1C[C@H](O)COC[C@H]2O[C@@H](CC(=O)NCc3ccncn3)CC[C@@H]21` was tested, and the inhibition was 0.03% (inactive).
With `COc1ccc(CN(C)C[C@H]2Oc3ccc(NC(=O)Cc4ccccc4)cc3CC(=O)N([C@@H](C)CO)C[C@@H]2C)cc1` the inhibition was 3.47% (inactive).
In the case of `Cn1cnc(CCNC(=O)C[C@H]2CC[C@@H]3[C@H](COC[C@@H](O)CN3C(=O)Nc3ccc(Cl)cc3)O2)c1`, the inhibition is reported as 3.58% (inactive).
In the case of `O=C1NC(c2ccncc2)Nc2sc3c(c21)CCCC3` (stereo unspecified), the inhibition is reported as 15.5% (active).
With `COc1cccc(C(=O)Nc2ccc3c(c2)C(=O)N(C)[C@@H]2CC[C@H](CC(=O)NCCCN4CCOCC4)O[C@H]2CO3)c1` the inhibition was 1.19% (inactive).
In the case of `C[C@H](CO)N1C[C@H](C)[C@H](CN(C)C(=O)Nc2ccc3c(c2)OCO3)Oc2cc(C#Cc3ccncc3)ccc2S1(=O)=O`, the inhibition is reported as -1.42% (inactive).
`O=S(=O)(Cc1ccccc1)c1nc2ccccc2n1Cc1ccccn1` was tested, and the inhibition was 21.7% (active).
For `COc1cc(C2C(C(=O)c3ccco3)=C(O)C(=O)N2c2cc(C)on2)ccc1OCc1ccccc1` (stereo unspecified), the inhibition was -4.04% (inactive).
`Cc1cccnc1C(NC(=O)C1CCN(Cc2ccc(Cl)c(Cl)c2)CC1)c1ccc(Cl)cc1` (stereo unspecified) was tested, and the inhibition was 0.115% (inactive).
For `O=c1ccnc(Nc2ccc(Cl)cc2)[nH]1`, the inhibition was -3.58% (inactive).
With `C/C=C/c1cnc2c(c1)C(=O)N([C@@H](C)CO)C[C@@H](C)[C@H](CN(C)Cc1cncnc1)O2` the inhibition was -2.68% (inactive).
With `COc1ccc(Br)cc1/C=N/Nc1ccc(Cl)c(C(=O)O)c1` the inhibition was -8.87% (inactive).
For `COCCNc1nc(NCc2ccc(NC(C)=O)cc2)c2sccc2n1`, the inhibition was 16.4% (active).
`C[C@H]1CN([C@@H](C)CO)S(=O)(=O)c2ccc(C#CCN(C)C)cc2O[C@@H]1CN(C)Cc1ccc(F)cc1` was tested, and the inhibition was -1.1% (inactive).
With `O=C(C[C@H]1C=C[C@H](NC(=O)Nc2ccccc2F)[C@@H](CO)O1)NCc1ccc(Cl)cc1` the inhibition was -6.94% (inactive).
For `O=S(=O)(NC1CC1)c1ccc2c3c(cccc13)CC2`, the inhibition was -2.65% (inactive).
For `CO[C@H]1CN(C)C(=O)c2ccc(NC(=O)Nc3ccc(Cl)cc3)cc2OC[C@H](C)N(C(=O)Nc2c(C)noc2C)C[C@@H]1C`, the inhibition was -0.008% (inactive).
`O=C(NC1CCCC1)[C@H]1[C@H](CO)[C@H]2Cn3c(ccc(-c4ccccc4F)c3=O)[C@@H]1N2C(=O)CC1CC1` was tested, and the inhibition was -18.6% (inactive).
For `NC(=O)Cn1c(=O)oc2ccccc21`, the inhibition was 23.1% (active).
In the case of `Cc1ccc(S(=O)(=O)Nc2ccc3c(c2)C(=O)N([C@H](C)CO)C[C@H](C)[C@H](CN(C)S(=O)(=O)c2ccc(F)cc2)OCCCC[C@@H](C)O3)cc1`, the inhibition is reported as 4.66% (inactive).
